The supplement of paper PMC7156485
± gives the standard deviation of the averaged measurements.

These molecules were tested on HCC1569 (assay: cell number relative to DMSO (% of DMSO); higher = more cells (less growth inhibition / toxicity)). Details: concentration: 10 µM; 24 h.
Outline: (§1)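 In 384-well plates holding 800 HCC1569 or TDF cells per well in RPMI with 10% FBS, compounds were tested at 10 µM for 24 h at 37 °C in triplicate. Fixation used 3.7% formaldehyde. Staining used a rabbit anti-H1.0 antibody with an AlexaFluor 647 secondary, plus DAPI. Each value, H1.0 nuclear intensity or cell number, is a median of replicates shown as percent of the plate control, and HCC1569 values were smoothed for positional effects.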
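Also: TDF denotes transformed human dermal fibroblasts of mesenchymal origin.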

Row | SMILES | cell number
1 | CCN(CC)C(C)C(=O)N1c2ccccc2Sc2ccccc21.Cl (stereo not drawn) [10-(alpha-Diethylaminopropionyl)-phenothiazine hydrochloride] | 93.7
2 | CCCCCCCCCCCCCCCCCCCCCCCC(=O)O [Tetracosanoic acid] | 99.5
3 | Cn1nc2c3c(cccc31)C(=O)c1ccccc1-2 [JNK Inhibitor,                    Negative Control] | 102
4 | Cl.Nc1cc(Nc2ccc(S(N)(=O)=O)cc2)ncn1 | 100
5 | CC(=O)Nc1ccc(NC(=S)NC(=O)c2ccc(C(C)(C)C)cc2)cc1 [p53 Activator (Tenovin-1)] | 96.5
6 | CC1(C)C(=O)N(CCN2CCC(C(=O)c3ccc(F)cc3)CC2)c2ccccc21.Cl [LY-310,762 hydrochloride] | 101
7 | Cc1cc2nc(NCCCO)n(CC(=O)c3cc(C(C)(C)C)c(O)c(C(C)(C)C)c3)c2cc1C | 67.9
8 | CCCCCCC=CCCCCCCCC(=O)O [9(Z)-Hexadecenoic acid] | 98.8

The molecules below were run on TDF in the same assay as above. Details: concentration: 10 µM; 24 h.
Outline: as §1

Row | SMILES | cell number
9 | COc1ccc(-c2cc(=O)c3c(O)cc(OC4OC(COC5OC(C)C(O)C(O)C5O)C(O)C(O)C4O)cc3o2)cc1O (stereo not drawn) [Diosmin] | 107
10 | CC1C(=O)OC2C(O)C34C5CC(C(C)(C)C)C36C(OC(=O)C6O)OC4(C(=O)O5)C12O (stereo not drawn) [Ginkgolide B] | 104
11 | O=C(O)c1cc(=O)c2c(Cl)cc(Cl)cc2[nH]1 [5,7-Dichlorokynurenic acid] | 98.6
12 | CCCn1cnc2c1c(=O)n(CCCCC(C)=O)c(=O)n2C [Propentofylline] | 113
13 | CC(NC(=O)CCc1nc(=O)c2ccccc2[nH]1)c1ccccc1 (stereo not drawn) | 111
14 | COc1cc(C(O)CO)ccc1OS(=O)(=O)[O-].[K+] (stereo not drawn) [MHPG sulfate potassium] | 105
15 | CC1=C(C)C(=O)C(CCCCC#CCCCC#CCO)=C(C)C1=O | 85 ± 1.8
16 | CS(=O)(=O)O.Cc1ccc(N(CC2=NCCN2)c2cccc(O)c2)cc1 [Phentolamine mesylate] | 105
17 | CC(O)CCCC(O)C=CC1C(O)CC(=O)C1CC=CCCCC(=O)O [19(R)-Hydroxy-prostaglandin E2] | 92.7
18 | CCn1cc(C(=O)O)c(=O)c2ccc(Cc3ccccc3)nc21 [Amfonelic acid] | 94.6
19 | Cl.OC(CCN1CCCCC1)(c1ccccc1)C1CCCCC1 (stereo not drawn) [Trihexyphenidyl hydrochloride] | 104
20 | CCCCCC=CCC=CCCCCCCCC(=O)NCC(=O)O [N-Linoleoylglycine] | 101
21 | COc1cc2nc(N3CCN(C(=O)c4ccco4)CC3)nc(N)c2cc1OC.Cl [Prazosin hydrochloride] | 99.8
22 | CN1CCN(C2=Nc3ccccc3Oc3ccc(Cl)cc32)CC1.O=C(O)CCC(=O)O [Loxapine succinate] | 94.3
23 | CC1(C)OC2CC3C4CC(F)C5=CC(=O)C=CC5(C)C4(F)C(O)CC3(C)C2(C(=O)CO)O1 (stereo not drawn) [Fluocinolone acetonide] | 96.3
24 | COc1cc(O)c2c(c1)oc(=O)c1c3cc(O)c(O)cc3oc21 [Wedelolactone] | 74.8
25 | Cc1ccc(Cl)c(Nc2ccccc2C(=O)[O-])c1Cl.[Na+] [sodium 2-(2,6-dichloro-3-methylanilino)benzoate] | 111
26 | CCCCCC=CCC1OC1CC=CCC=CCCCC(=O)O (stereo not drawn) [11,12-Epoxyeicosatrienoic acid] | 110
27 | COc1cc2nccc(Oc3ccc(NC(=O)NC4CC4)c(Cl)c3)c2cc1C(N)=O | 94.9
28 | COc1cc2ncnc(Sc3nnc(C)s3)c2cc1OC | 67.7

Row | SMILES | cell number
29 | Nc1ccc(CCNc2ncnc3c2ncn3C2OC(CO)C(O)C2O)cc1 (stereo not drawn) [N6-2-(4-Aminophenyl)ethyladenosine] | 109
30 | Cc1c[nH]c(C=C2C(=O)Nc3ccccc32)c1CCC(=O)O | 102
31 | CCCCCCCCCCCCCCCCOCC(COCC(F)(F)F)OP(=O)([O-])OC.[Li+] (stereo not drawn) | 93.8
32 | COCC(=O)OC1(CCN(C)CCCc2nc3ccccc3[nH]2)CCc2cc(F)ccc2C1C(C)C.Cl.Cl (stereo not drawn) [Mibefradil dihydrochloride] | 90.1
33 | CCCC(CCC)C(=O)NO [N-hydroxy-2-propylpentanamide] | 102
34 | CCCCCCCC(=O)OCC(CO)OC(=O)CCCCCCC (stereo not drawn) [1,2-Dioctanoyl-SN-glycerol] | 101
35 | Nc1nc(OCc2ccccc2)c2[nH]cnc2n1 [O6-benzylguanine] | 96.6
36 | NCC1OC(OC2C(N)CC(N)C(OC3OC(CO)C(O)C(N)C3O)C2O)C(N)CC1O (stereo not drawn) [Tobramycin (free base)] | 102
37 | COc1cc2c3cc1Oc1cc(ccc1O)CC1c4c(cc(OC)c(O)c4Oc4ccc(cc4)CC3N(C)CC2)CC[N+]1(C)C.Cl.[Cl-] (single isomer, unassigned; (+)) [(+)-Tubocuraraine chloride] | 109
38 | CN1C2CCC1CC(OC(c1ccccc1)c1ccccc1)C2.CS(=O)(=O)O (stereo not drawn) [Benztropine mesylate] | 114
39 | CCCCCCCCC=CCCCCCCCCOCC(COP(=O)([O-])OCC[N+](C)(C)C)OC(C)=O (stereo not drawn) | 114
40 | NC(=O)c1ccc(-c2nc(-c3ccc4c(c3)OCCO4)c(-c3ccccn3)[nH]2)cc1 [Casein Kinase I Inhibitor, D4476] | 97
41 | CCN(CC)C(C)C(=O)N1c2ccccc2Sc2ccccc21.Cl (stereo not drawn) [10-(alpha-Diethylaminopropionyl)-phenothiazine hydrochloride] | 99
42 | CCCCCCCCCCCCCCCCCCCCCCCC(=O)O [Tetracosanoic acid] | 104
43 | Cn1nc2c3c(cccc31)C(=O)c1ccccc1-2 [JNK Inhibitor,                    Negative Control] | 95.3
44 | Cl.Nc1cc(Nc2ccc(S(N)(=O)=O)cc2)ncn1 | 93.3
45 | CC(=O)Nc1ccc(NC(=S)NC(=O)c2ccc(C(C)(C)C)cc2)cc1 [p53 Activator (Tenovin-1)] | 91.1
46 | CC1(C)C(=O)N(CCN2CCC(C(=O)c3ccc(F)cc3)CC2)c2ccccc21.Cl [LY-310,762 hydrochloride] | 94.5
47 | Cc1cc2nc(NCCCO)n(CC(=O)c3cc(C(C)(C)C)c(O)c(C(C)(C)C)c3)c2cc1C | 78.5
48 | CCCCCCC=CCCCCCCCC(=O)O [9(Z)-Hexadecenoic acid] | 104
